Reference: ChEMBL document CHEMBL4513216, “Probing the Open Global Health Chemical Diversity Library for Multistage-Active Starting Points for Next-Generation Antimalarials” (ACS Infect Dis, 2020)
Screen size: about 69,000 compounds; about 8,600 (12%) showed an effect of 50% or more. The sample as a whole holds a higher share of strong results than the screen did.

system: Plasmodium berghei; assay: Screen against P. berghei liver stage (PbLuc), transformed with Luciferase, at 10uM; assay type: functional, HepG2; settings: tested at 10 uM

| Structure (SMILES) | INHIBITION [%] |
| --- | --- |
| Cc1nc(C)n(CC2CCCN(CCC(=O)N3CCOCC3)C2)n1 (centres undefined) | -2.19 |
| CCO[C@H]1C[C@@H](O)C12CCN(C(=O)CN1CCCCCC1=O)CC2 | 24.3 |
| CC(C)n1ncc2cc(NC(=O)N3CCC(N4CCCC4)C3)cnc21 (centres undefined) | 53.3 |
| CCc1cnc(N)nc1NCc1ccc(OC)cc1OC | 73.8 |
| CC(C)(C)c1nc(CN2CCC(c3ccnn3CCO)CC2)no1 | -17 |
| Cc1nn(C)c(N2CCOCC2)c1CNCc1ccnc(N(C)C)c1 | 38.7 |
| CN(C)c1nccc(C2CCN(c3ncccn3)CC2)n1 | 76.8 |
| c1cc(-c2cnccn2)cc(-c2ccn(CCN3CCCC3)n2)c1 | 55.1 |
| Cc1cc(N2CCN(Cc3cn(C)nc3C)CC2)cc(C2CCCN2)n1 (centres undefined) | -10 |
| Clc1cccc(C(CNCc2cccnc2)N2CCOCC2)c1 (centres undefined) | 23.2 |
| CC(=O)Nc1nc(CNc2ccccc2CCC(F)(F)F)cs1 | 42.6 |
| O=C(O)[C@@H]1CN(C(=O)CSCCN2CCCC2)C[C@H]1c1ccccc1 | 39.3 |
| CC(O)CN1CCN(C(=O)c2sccc2C2CC2)CC1 (centres undefined) | -1.14 |
| Cc1cccc(Oc2nccnc2C2CCN(C(=O)C(C)(C)N)CC2)c1 | 47.1 |
| O=C(NCCC1COc2ccccc2O1)c1ccc(-c2cc[nH]n2)nc1 (centres undefined) | -21.6 |
| Cc1cc2c(=O)n3c(nc2s1)CCN(Cc1cnc(C)n1C)CC3 | 23.2 |
| COCCC(=O)N1C[C@H]2CN(Cc3cccc(C)c3)C(=O)[C@H]2C1 | 14.9 |
| Cc1ccc2nc(C3CCN(CC(C)C)CC3)nc(O)c2c1 | -8.07 |
| CC1CCN(Cc2ccccc2CNC(=O)C2CNC(=O)N2)CC1 (centres undefined) | 13.8 |
| Cc1nc(C)n(CCNC2CCN(c3ncnc4c(C)csc34)CC2)n1 | -12.4 |
| CC(NC(=O)NC1CCN(Cc2ccccc2)CC1)c1nncn1C (centres undefined) | -12.3 |
| CC(C)CN1CCC(NCCNc2cccnc2)CC1 | 52.7 |
| O=C(NCCO)NC(c1ccccc1)c1ccc2c(c1)CCCO2 (centres undefined) | 22.6 |
| Cc1cnc(C)c(-c2cc(O)c3c(c2)CN(c2nccs2)CCO3)n1 | 28.5 |
| COc1ccc(C(=O)N2Cc3cc(C)ccc3OCC2CN(C)C)cc1 (centres undefined) | 66.5 |
| CC(NCc1ccnc(OC2CCC2)c1)c1cnn(C)c1 (centres undefined) | -4.92 |

| Structure (SMILES) | INHIBITION [%] |
| --- | --- |
| CC(=O)c1cccc(OCCCC(=O)N(C)CCC(F)(F)F)c1 | 57.3 |
| CC(=O)Nc1cc2c(cc1C)OCO2 | 19.3 |
| Cc1ncc(CNC(=O)NCc2c(F)cccc2OC(F)F)s1 | 10.7 |
| COCc1nc(C(=O)N2CCCC(n3ccnc3C(C)C)C2)cs1 (centres undefined) | 19.5 |
| Cc1nn2cnnc2c(C)c1CCC(=O)Nc1nnc(C(C)C)s1 | -23.5 |
| CCn1ncc(C(=O)NCc2ccc(C)c(OC)c2)c1C(F)(F)F | 46.7 |
| COc1cccc(CNc2cc(C)nc(-c3ccncc3)n2)c1O | 78.9 |
| COCc1cc(CNC(=O)c2cccc3c2OCC3)n[nH]1 | 14.6 |
| CC(C)N(C)Cc1nnc2n1CCN(Cc1ccncc1)CC2 | 1.28 |
| Cn1cc(C2COC3(CCN(C(=O)c4cccc(O)c4)CC3)C2)cn1 (centres undefined) | 32.2 |
| CC(=O)N1CC(c2ccnc(Nc3ccc(C)cn3)n2)C1 | -9.32 |
| Cn1cnc(NC(=O)C2CC(=O)N(c3cccc(F)c3)C2)n1 (centres undefined) | 6.448 |
| C=C(C)COCCNC(=O)Nc1cccc(Cn2nc(C)nc2C)c1 | 62.8 |
| CC(CC(=O)N1CCCS1(=O)=O)c1ccccc1C(F)(F)F (centres undefined) | 50.1 |
| O=S(=O)(c1ccccc1)N1CCC2(CCCN2Cc2cccc(F)c2)C1 (centres undefined) | 78.8 |
| O=C(Cc1ccsc1)N1CCC(O)(CN2CCc3ccccc3C2)C1 (centres undefined) | 30.8 |
| CCCNC(=O)CCNC1CSCCc2ccccc21 (centres undefined) | 76.9 |
| CN1CCC/C1=N\S(=O)(=O)c1ccc(NC(=O)Cc2cccs2)cc1 | -6.14 |
| Cc1ccc(CN(Cc2ccccn2)C(=O)[C@H]2CC[C@@H](N)C2)s1 | 60.8 |
| NCc1cn(CC2CCCN(C(=O)NCc3ccc(Cl)cc3)C2)nn1 (centres undefined) | 45.8 |
| O=C(NCc1cccnc1)Nc1cc(C(F)(F)F)c[nH]c1=O | -5.77 |
| Cc1nc(CN2CCCN(CCCc3ccccc3)CC2)no1 | -34.8 |
| O=C(NCC1CCCN1CCc1ccccc1)NCC1(O)CCC1 (centres undefined) | 19.2 |
| Cc1noc(C(C)C)c1C(=O)NCc1ccc2c(c1)OCCO2 | -28.4 |
| CC(C)n1ccnc1C1CCN(Cc2ccc(C(F)(F)F)c(F)c2)CC1 | 42.5 |
| CCNS(=O)(=O)c1ccc(C)c(C(=O)N(C)Cc2ccco2)c1 | 26.8 |

| Structure (SMILES) | INHIBITION [%] |
| --- | --- |
| CC(C)Oc1ccc(Cl)c(C(=O)N2CCN(CCO)CC2)n1 | 33.3 |
| N#Cc1c[nH]nc1NCc1ccc2c(c1)OCO2 | -5.51 |
| CN1CCC(Oc2ccc(NC(=O)c3ccccc3Br)cc2)CC1 | 51.8 |
| COCCCSc1ccc(NCc2ccc(C)cn2)cc1 | 72.2 |
| O=C(NCC1CCOCC1)c1cc(-c2ccncc2)c2cnccc2n1 | 17.4 |
| COc1ccc(NC(=O)c2nc3ccccc3n(C)c2=O)c(OC)c1 | 3.19 |
| COCCN1CCC(CN(CC2CCCO2)C(=O)Cc2cccs2)CC1 (centres undefined) | 4.35 |
| CS(=O)(=O)CC(=O)N1C[C@H]2CCC[C@@]2(COc2ccccn2)C1 | -0.453 |
| O=C(COC1CCCCC1)N1CCCC(n2ccnc2)C1 (centres undefined) | -29.8 |
| FC(F)(F)CCc1ncnn1-c1ccc2c(c1)OCO2 | -147 |
| O=C(CC1[C@H]2CN(c3ncccn3)C[C@@H]12)Nc1cccnc1 (some centres undefined) | 13.7 |
| CC(C)N1CCCC1c1cc(C(F)(F)F)[nH]n1 (centres undefined) | -7.7 |
| CC(C)c1nc(C2CCCN2CCS(=O)(=O)c2ccccc2)no1 (centres undefined) | -12.6 |
| COc1cc(OC)c(C2CC(=O)Oc3cc(C)[nH]c(=O)c32)cc1OC (centres undefined) | 4.07 |
| O=C(c1cncs1)N1CCOC(c2cc(CCO)[nH]n2)C1 (centres undefined) | -4.5 |
| Cn1cccc1C(=O)N1C[C@@H]2C[C@@H](c3nc(C4CC4)cs3)O[C@@H]2C1 | -5.08 |
| CC(C)(C)c1nc(CN2CCCC2Cn2cncn2)no1 (centres undefined) | -38 |
| CC1=Nc2c(c(=O)[nH]n2C(C)C)C(c2ccc3c(c2)OCCO3)S1 (centres undefined) | -14.1 |
| CN(C)CCN1CCCC12CCN(C(=O)c1cccnc1)CC2 | 11.6 |
| Cc1sc(C(=O)O)cc1S(=O)(=O)Nc1c(F)cccc1-n1cccn1 | -28.8 |
| CNC(=O)[C@@]12CCO[C@@H]1CCN(S(=O)(=O)c1ccccc1)C2 | 42.7 |
| CCOCC1CN(CC2CC2)Cc2nn(CC3CC3)cc21 (centres undefined) | 29 |
| COCCO[C@H]1CCN(Cc2cccnc2)[C@H]1Cc1cccnc1 | -31 |
| CN(C)c1ccnc(C2CCCN2)n1 (centres undefined) | 10.45 |
| COc1ccc(C2SCC(=O)Nc3ccsc32)cc1 (centres undefined) | 67.9 |
| C1CC(CN2C[C@@H]3C[C@@H](c4nnc(C5CC5)o4)O[C@@H]3C2)CCO1 | 3.58 |

| Structure (SMILES) | INHIBITION [%] |
| --- | --- |
| CCCn1cc(C(=O)N2CCCC(Cc3nccs3)C2)cn1 (centres undefined) | 17.4 |
| CC(NCCCN1CCCC1=O)c1ccc(F)cc1N(C)C (centres undefined) | -2.75 |
| CN(CCNC(=O)Nc1ccn(C)n1)Cc1ccc(F)cc1 | 52.7 |
| Cc1ccc(C)c(CC(=O)NC2CCC(N3C(=O)CCC3=O)CC2)c1 (centres undefined) | 50.1 |
| O=C(Nc1ccc(CCN2CCOCC2)cc1)C1CCCC1 | -7.85 |
| CCn1cc(CN2CCCN(C(=O)C3(C#N)CCCCC3)CC2)cn1 | 45.2 |
| CS(=O)(=O)CCS(=O)(=O)Cc1cc(Cl)c2c(c1)OCCCO2 | 25.5 |
| Cn1ccnc1CN1CCC(CCC(=O)Nc2ccccc2Cl)CC1 | 9.72 |
| O[C@@H]1CCN(CC2CC2)[C@H]1Cc1ccccc1 | -14.4 |
| CCCC(=O)NC1CCCN(c2cncc(Br)c2)C1 (centres undefined) | 55.4 |
| Cc1nn(C)c2nc(-c3ccccn3)nc(NCCCOC(C)C)c12 | 5.46 |
| COCCOc1ncccc1C(=O)Nc1ccc(-n2cncn2)c(F)c1 | 13.1 |
| CCc1nc(C2CCCN2C(=O)c2ccc3c(c2)COC3)no1 (centres undefined) | 33.8 |
| CC1CCC(NC(=O)c2nn(C)cc2I)CC1 (centres undefined) | -32.5 |
| Cc1nc(C)n(C2CCCN(C(=O)c3ccn(C(C)C)n3)C2)n1 (centres undefined) | -2.53 |
| CO[C@@H]1CN(c2ccccc2)S(=O)(=O)[C@@]12CCN(CC1CC1)C2 | 22.2 |
| Cc1cc(CCC(=O)N2CCCC2)nc(C2CCCN2)n1 (centres undefined) | 24.8 |
| Cc1noc(C)c1-c1nc(C2CCCN(CCC(N)=O)C2)ccc1CO (centres undefined) | -19 |
| COc1ccc(C(=O)N2Cc3c(Cn4ccnc4)nn(C)c3C2)cc1 | 32.4 |
| CC(=O)Cn1c(C)cc(=O)c2cc(F)ccc21 | 82.4 |
| COCCN(Cc1ccoc1)S(=O)(=O)c1ccc(F)c(C)c1 | 0.348 |
| CCN1C(=O)C(c2ccccc2)CC12CCN(Cc1cccnc1)CC2 (centres undefined) | -4.82 |
| NC(=O)C(Cc1ccccc1)NS(=O)(=O)Cc1ccccc1F (centres undefined) | 50.5 |
| COCCOCCNC(=O)N1CCc2c(F)ccc(F)c2C1 | 5.38 |
| CCC(C)NC(=O)c1ccc(NC(=O)CCc2ccncc2)c(C)c1 (centres undefined) | 39 |
| c1ccc(OC2COC3(CCN(Cc4ccccn4)CC3)C2)cc1 (centres undefined) | 81.2 |
